# Activity calls are given as the source filed them. Unless noted, the rule behind the calls is not given here.
# What was measured:
# [1] = test system: XIP peptide (Xip251-270) binding; assay: XIP fragment 251-270 binding compounds – biochemical, small-molecule microarray, fluorescence 635/667 nm, 0.1 µg/mL protein, primary screen (AID 1182); settings: fluorescent protein binding, 635 nm, higher = more signal, called active from +8 up or from −8 down
# [2] = test system: XIP peptide (Xip251-270); assay: compounds binding XIP fragment 251-270 – biochemical, small-molecule microarray, fluorescence 635/667 nm, 0.5 µg/mL protein, primary screen (AID 1183); settings: fluorescence 635 nm, higher = more signal
# [3] = blood-stage malaria parasite viability loss – strain 3D7, DAPI fluorescence, 100 nL, primary screen (AID 1184);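 note: parasites grown inside human red blood cells in medium with human serum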; settings: P. falciparum 3D7 growth, 3 d, higher = more signal
# [4] = molecular target: Homeobox protein Hox-A13 (Mus musculus) (UniProt Q62424); assay: disruptors of Hoxa13 oligonucleotide interaction – biochemical, fluorescence polarization, labeled oligonucleotide, primary screen (AID 1185); settings: Hoxa13:DNA binding, 15 min, higher = more signal, called active from +8 up or from −8 down
# [5] = blockers of DNA damage checkpoint Chk1 activation – imaging, HeLa, hydroxyurea, phospho-Chk1 antibody, percent positive cells, primary screen (AID 1186); settings: hydroxyurea-induced phospho-Chk1 immunofluorescence imaging, higher = more signal
# [6] = blockers of DNA damage checkpoint Chk1 activation – imaging, HeLa, hydroxyurea, phospho-Chk1 nuclear intensity, primary screen (AID 1187); settings: hydroxyurea-induced phospho-Chk1 immunofluorescence imaging, higher = more signal
# Sequence of Homeobox protein Hox-A13 (Mus musculus) (Q62424 whole entry, looked up): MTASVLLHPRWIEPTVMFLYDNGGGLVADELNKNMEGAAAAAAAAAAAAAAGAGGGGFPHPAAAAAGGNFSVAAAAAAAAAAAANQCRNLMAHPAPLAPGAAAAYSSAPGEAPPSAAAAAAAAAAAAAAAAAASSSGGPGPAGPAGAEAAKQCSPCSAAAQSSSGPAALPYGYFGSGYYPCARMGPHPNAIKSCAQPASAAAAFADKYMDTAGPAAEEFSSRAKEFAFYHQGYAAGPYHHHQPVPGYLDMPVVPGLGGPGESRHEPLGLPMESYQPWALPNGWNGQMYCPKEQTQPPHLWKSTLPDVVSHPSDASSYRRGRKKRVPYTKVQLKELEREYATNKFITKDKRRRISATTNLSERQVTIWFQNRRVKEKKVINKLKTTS
SMILES,composite z-score [1],composite z-score [2],z-score [3],z-score [4],z-score [5],z-score [6]
C[C@@H]1NC(=O)[C@@H](Cc2ccccc2)NC(=O)[C@@]23C(=O)N[C@@H](Cc4ccccc4)C2[C@H](C)[C@@]2(C)O[C@H]2C3/C=C/C/C=C\CNC1=O (some centres not stated),-0.274 (inactive),0.711,-0.132,-6.78 (inactive),-0.115 (inactive),-0.328 (inactive)
C=CC[C@]1(C(=O)N2CCCCC2)N=C(c2ccc(OCCCO)cc2)O[C@H]1c1ccccc1CN=[N+]=[N-],0.541 (inactive),0.652,-2.57,-3.9 (inactive),-0.707 (inactive),-1.06 (inactive)
COc1cc2c(cc1O)C(C1CC1)N(Cc1cccc(OC(F)(F)F)c1)CC2 (configuration not stated),0.676 (inactive),0.651,-1.8,-5.17 (inactive),0.433 (inactive),0.678 (inactive)
C=C(C(=O)CC[C@H](OC(=O)c1ccccc1-c1ccccc1C(=O)O)c1cccc(OCCO)c1)C(C)C,-0.145 (inactive),0.232,-2.12,-5.93 (inactive),0.442 (inactive),-0.51 (inactive)
C=CCC(OC(C)=O)[C@@H]1[C@@H](N(Cc2ccc(-c3ccccc3)cc2)C(=O)c2ccc(-c3ccccc3)cc2)c2cc(OCCCO)ccc2N1C(=O)c1ccc2ccccc2c1 (some centres not stated),-0.29 (inactive),-0.482,0.248,-0.68 (inactive),0.215 (inactive),-0.144 (inactive)
COC(=O)[C@]1(CCS(=O)(=O)c2ccccc2)N=C(c2ccc(OCCCO)cc2)O[C@@H]1c1ccccc1N=[N+]=[N-],1.48 (inactive),0.836,-2.36,-3.34 (inactive),-0.265 (inactive),-0.364 (inactive)
Cc1cc(C)c(C(O)C2C=CC3C(=O)N(c4ccccc4)C(=O)C3N2Nc2ccccc2F)c(C)c1 (configuration not stated),-0.121 (inactive),0.863,-0.286,-1.39 (inactive),0.153 (inactive),-0.0495 (inactive)
[N-]=[N+]=Nc1ccccc1C[C@]1(C(=O)NCCN2CCOCC2)COC(c2ccc(OCCCO)cc2)=N1,0.728 (inactive),0.256,-1.06,-6.04 (inactive),-0.566 (inactive),-0.17 (inactive)
COc1ccc([C@H]2OC[C@@H]3C[C@H](Cc4ccccc4)C(=O)N32)cc1,-0.299 (inactive),0.0713,0.877,-0.716 (inactive),0.311 (inactive),0.0211 (inactive)
CCOC(=O)C[C@H]1[C@H](OC(=O)c2cc3ccccc3oc2=O)[C@@H](NC(=O)CC(C)C)c2cc(OCCCO)ccc2N1C(=O)c1ccc2ccccc2n1,2.46 (inactive),0.46,-0.533,-4.43 (inactive),-0.121 (inactive),-0.507 (inactive)
COC(=O)[C@@]1(Cc2ccc(F)cc2)[C@H]2c3cc(C(=O)N(C)C)n(CCc4ccc(OC)c(Br)c4)c3C[C@H]2CN1C(=O)c1ccccc1,-0.192 (inactive),0.167,-1.75,-5.01 (inactive),-0.316 (inactive),-0.869 (inactive)
CCOc1cc(C(O)C2C=CC3C(=O)NC(=O)C3N2Nc2ccc(Cl)cc2Cl)ccc1O (configuration not stated),-0.736 (inactive),0.966,0.0361,-2.05 (inactive),0.394 (inactive),0.627 (inactive)
COCCOC(=O)N1C(=O)[C@@]2(c3cc(C#CC4(O)CCCCCC4)ccc31)[C@H](c1ccc(O)cc1)N1[C@H](c3ccccc3)[C@H](c3ccccc3)OC(=O)[C@H]1[C@@H]2C(=O)N1CCN(c2ncccn2)CC1,0.0849 (inactive),0.699,-1.99,-1.62 (inactive),0.13 (inactive),0.232 (inactive)
O=C1C2C=CC(C(O)c3ccco3)N(Nc3ccccc3F)C2C(=O)N1c1ccccc1 (configuration not stated),0.36 (inactive),-0.139,1.09,-1.61 (inactive),0.456 (inactive),0.257 (inactive)
COc1cc(NN2C(C(O)c3cc(OC)c(OC)c(OC)c3)C=CC3C(=O)N(C)C(=O)C32)cc(OC)c1OC (configuration not stated),0.248 (inactive),0.438,-0.354,-4.51 (inactive),-0.325 (inactive),-0.328 (inactive)
COC(=O)[C@@H]1N=C(c2ccc(OCCCO)cc2)O[C@@H]1C,0.0312 (inactive),0.232,0.985,-2.44 (inactive),-0.749 (inactive),-0.626 (inactive)
Cc1ccc(S[C@]2(C(=O)NCc3ccccc3)CC(=O)N(C3CCCCC3)[C@@H]2c2ccc(CO)cc2I)cc1,0.2 (inactive),0.742,-2.17,-2.37 (inactive),0.355 (inactive),0.557 (inactive)

# Source: PubChem BioAssay
